Inconclusive results are not listed. Active and inactive are the calls of the source. Calls come from the whole dose curve; as a rule, active = well fitted cell-killing curve with a large enough effect; inconclusive = small, poorly fitted or top-dose-only effect; inactive = flat fitted curve, though single readings scatter.
Assay: Cell Viability - LYMP2-026 (AID 989); note: nearly all actives have a fitted effect of over 50% in size
Conditions: LYMP2-026 lymphoblastoid cell viability, qHTS; series mostly up to 92.2 µM; activity change, negative = cytotoxic: at the top concentration
From the text: NIH Chemical Genomics Center [NCGC]
NIH Molecular Libraries Screening Centers Network [MLSCN]
National Institutes of Environmental Health Sciences [NIEHS]
National Toxicology Program [NTP]
We have developed a 1536-well cell-based assay for quantitative high throughput screening (qHTS) against a number of cell lines to determine in vitro cytotoxicity of small molecules. This particular assay uses a human lymphoblastoid cell line (LYMP2-026) purchased from Coriell Institute for Medical Research.
NCGC Assay Protocol Summary:
The CellTiter-Glo luminescent cell viability assay (Promega) is a homogeneous method to measure the number of viable cells in culture. The end point readout of this assay is based on quantitation of intracellular ATP, an indicator of metabolic activity, using the luciferase reaction. Luciferase catalyzes the oxidation of beetle Luciferin to oxyluciferin and light in the presence of ATP. The luminescent signal is proportional to amount of ATP present.
Using the CellTiter-Glo luminescent cell viability assay, the amount of cellular ATP was measured in the lymphoblastoid cell line with complete culture medium following compound treatment for 24 hours. The assay was performed in opaque white Kalypsys 1536-well plates. In the screen, tetraoctylammonium bromide was used as positive control. Library compounds were measured for their ability to cause acute toxicity in the cell line, as reflected by a decrease in intracellular ATP levels, in a concentration-dependent manner. […] AC50 values were determined from concentration-response data modeled with the standard Hill equation.
qHTS protocol for CellTiter Glo lymphoblastoid cellular assay
[Step] [Parameter] [Value] [Description]
1. Reagent; 5 uL; 2500 lymphoblastoid cells/well
2. Time; 5 hr; 37 C incubation
4. Controls; 23 nL; Tetraoctylammonium bromide 6.4pM to 92 uM
5. Time; 24 hr; 37 C incubation
6. Reagent; 5 uL; CellTiter Glo reagent
7. Time; 30 min; Room Temperature
8. Detection; Luminescence; Viewlux plate reader
Keywords: cell viability, cytotoxicity, lymphoblastoid cell line, luminescence, NTPHTS, NTPHTS_NCGC, NIEHS, DSSTox, MLSMR, MLSCN, NIH Roadmap, qHTS, NCGC
% is set by controls: 0 for no effect and ±100 for the full control effect.

SMILES	activity change, negative = cytotoxic	outcome
COc1ccc2[nH]cc(CCNC(C)=O)c2c1	4.33% (inactive)	
Cn1c(=O)c2[nH]cnc2n(C)c1=O	-8.48% (inactive)	
NS(=O)(=O)c1cc2c(cc1Cl)NCNS2(=O)=O	12.5% (inactive)	
Cc1cn([C@H]2C[C@H](N=[N+]=[N-])[C@@H](CO)O2)c(=O)[nH]c1=O	4.31% (inactive)	
O=c1c(-c2ccc(O)cc2)coc2cc(O)cc(O)c12	-9.73% (inactive)	
COc1ccc2c(c1)c(CC(=O)O)c(C)n2C(=O)c1ccc(Cl)cc1	-12.6% (inactive)	
Clc1ccc(C(c2ccccc2Cl)C(Cl)Cl)cc1 (stereo not drawn)	-5.41% (inactive)	
CC(C)NCC(O)c1ccc(O)c(O)c1 (stereo not drawn)	-22.7% (inactive)	
O=c1[nH]cc(F)c(=O)[nH]1	-30.6% (inactive)	
Cc1ccc(-c2cc(C(F)(F)F)nn2-c2ccc(S(N)(=O)=O)cc2)cc1	-6.95% (inactive)	
Nc1ccn([C@H]2CC[C@@H](CO)O2)c(=O)n1	-0.939% (inactive)	
CCC1(c2ccccc2)C(=O)NCNC1=O	-4.45% (inactive)	
Nc1c2c(nc3ccccc13)CCCC2	-24.2% (inactive)	
Cn1c(=O)c2c(ncn2C)n(C)c1=O	-2.86% (inactive)	
N[C@@H](Cc1c[nH]c2ccc(O)cc12)C(=O)O	-6.64% (inactive)	
NCCS(=O)(=O)O	-10.4% (inactive)	
CC(C)C(=O)Nc1ccc([N+](=O)[O-])c(C(F)(F)F)c1	-16.6% (inactive)	
Cc1cn([C@H]2C=C[C@@H](CO)O2)c(=O)[nH]c1=O		inactive
